Screens (PubChem BioAssay)
Shown are actives, neighbours in structure and some others; about 3.4% of the full set was active somewhere.
PAFAH1B2 inh: blocks human PAF acetylhydrolase 1b catalytic subunit 2. hit rate 1.2% among 340,000. P68402. inhibition, % at 3.39 µM. recombinant PAFAH1B2, FP-rhodamine activity probe, fluorescence polarization;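 active = inhibition above the mean of all tested compounds plus 3 SD, cut at about 24% in these data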;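 note: 0% = enzyme with DMSO and 100% = wells lacking PAFAH1B2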
PAFAH2 inh: PAFAH2 (human) inhibition. AID 492956. inhibition, % at 3.39 µM. hit rate 0.99% among 340,000. Q99487. recombinant PAFAH2, FP-rhodamine activity probe, fluorescence polarization;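 active = inhibition above the mean over all tested compounds plus 3 SD, cut at about 30% in these data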;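 note: inhibitors block probe labeling of enzyme so polarization drops; 0% = enzyme with DMSO and 100% = wells lacking PAFAH2 protein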
pPAFAH inh: pPAFAH (human) enzyme inhibition; Q13093; AID 463082; hit rate 1.5% among 330,000; inhibition, % at 3.39 µM; recombinant pPAFAH, FP-rhodamine probe fluorescence polarization;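 active = inhibition above the mean inhibition across the screen plus 3 SD, cut at about 25% in these data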;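 note: inhibitors block binding of the rhodamine activity-based probe so polarization drops; 0% = enzyme with DMSO and 100% = wells lacking pPAFAH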
Target sequence (Q13093 whole entry, looked up): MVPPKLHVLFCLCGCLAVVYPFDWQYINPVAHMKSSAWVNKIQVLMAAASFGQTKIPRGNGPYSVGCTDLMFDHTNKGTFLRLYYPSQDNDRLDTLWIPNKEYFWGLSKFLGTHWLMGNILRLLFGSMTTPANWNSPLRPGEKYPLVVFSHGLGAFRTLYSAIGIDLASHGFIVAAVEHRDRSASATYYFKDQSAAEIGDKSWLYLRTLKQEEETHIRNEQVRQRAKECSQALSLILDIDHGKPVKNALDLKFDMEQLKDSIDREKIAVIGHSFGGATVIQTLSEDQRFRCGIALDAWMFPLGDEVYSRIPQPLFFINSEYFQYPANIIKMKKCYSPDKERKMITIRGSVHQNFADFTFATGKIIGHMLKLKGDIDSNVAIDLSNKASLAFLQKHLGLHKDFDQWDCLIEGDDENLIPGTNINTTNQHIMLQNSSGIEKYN
PP5 inh: PP5 (human) phosphatase inhibition; P53041; purified PP5c, OMFP substrate fluorescence; inhibition, % at 6.7 µM; hit rate 0.18% among 320,000; AID 1987;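 active = inhibition above the campaign's mean inhibition across all tested compounds plus 3 SD, cut at about 9.5% in these data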;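 note: 0% = DMSO only and 100% = 100 µM cantharidin control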
PP1 inh: counter-screen for PP5 inhibitors: inhibitors of human PP1-alpha; purified PP1alpha, OMFP fluorescence; hit rate 0.9% among 320,000; P62136; inhibition, % at 6.7 µM;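 active = inhibition above the mean inhibition of all tested compounds plus 3 SD, computed separately for each screening campaign, cut at about 15% in these data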
PAFAH1B3 inh: inhibitors of human PAFAH1B3; Q15102; recombinant PAFAH1B3, FP-rhodamine probe, fluorescence polarization; inhibition, % at 3.39 µM; hit rate 0.28% among 340,000;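 active = inhibition above the screen-wide average of all tested compounds plus 3 SD, cut at about 25% in these data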;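 note: 0% = enzyme with DMSO only and 100% = wells lacking PAFAH1B3 protein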
An asterisk follows results filed as active; nt = no result shown.

SMILES	PAFAH1B2 inh	PAFAH2 inh	pPAFAH inh	PP5 inh	PP1 inh	PAFAH1B3 inh
CCOC(=O)c1sc(NC(=O)CN(CC(C)C)CC(C)C)c(C(=O)OCC)c1C	33*	0	4	0	1	16
CCN(CC)c1ccc(NC(=O)CSc2ccsc2[N+](=O)[O-])c(C)c1	0	10	28*	-1	-1	8
CCC(Oc1ccccc1)C(=O)N1CCN(c2ccccn2)CC1 (stereo not drawn)	7	2	-1	2	-1	4
CC12CC(NC(=O)N1Cc1ccccc1)c1ccccc1O2 (stereo not drawn)	4	4	3	1	1	1
CN(C(=O)COC(=O)c1cc(-c2ccccc2Cl)nc2ccccc12)C1CCS(=O)(=O)C1 (stereo not drawn)	0	-1	27*	-3	-2	4
O=C(CSc1nc2ccccc2n1CCc1ccccc1)c1ccc(O)c(O)c1	28*	55*	nt	nt	nt	25
CC(C)N(Cc1ccccc1)C(=O)CN1C(=O)NC(Cc2ccccc2)(c2ccccc2)C1=O (stereo not drawn)	26*	-8	5	1	3	7
O=S(=O)(NCc1ccc(F)cc1)c1ccccc1Br	25*	1	1	1	-1	4
CC(OC(=O)CCc1cc(C(C)(C)C)c(O)c(C(C)(C)C)c1)C(=O)NC1CC1 (stereo not drawn)	-2	-5	2	1	-2	-2
COc1ccc(/C=C/C(=O)OCC(=O)Nc2cc(S(=O)(=O)N(C)C)ccc2Cl)cc1	4	-2	2	2	4	2
CN(C)/C=C1\C=C2C(=O)c3ccccc3N2C1=O	28*	36*	2	-89	-84	29*
O=S1(=O)CCOC[C@H](Cc2ccccc2)N1Cc1ccc(F)cc1	33*	0	-8	2	-8	5
Oc1c(Br)cc(/C=N/n2c(-c3ccccc3)n[nH]c2=S)cc1Br	-2	9	nt	nt	nt	4
S=C1N(c2ccccc2)C(c2ccc(Br)cc2)N2CCCN12 (stereo not drawn)	2	5	-6	6	6	3
COc1cc(N)c2ncsc2c1	2	-2	nt	nt	nt	-4
CCCCOc1ccc(CNC(=O)NS(=O)(=O)c2ccc(OCC(C)C)cc2)cc1	59*	-1	2	0	6	3
CC(=O)Oc1c(I)cc(I)cc1C(=O)Nc1ccc(Cl)cc1	25*	3	25*	5	10	10
Cc1ccc(SCc2ccc(C(=O)Nc3cc([N+](=O)[O-])ccc3C)cc2)cc1	29*	0	7	1	2	8
O=C(CSc1nc2scc(-c3ccco3)c2c(=O)n1-c1ccccc1)N1CCOCC1	0	-2	12	2	-1	0
O=C(COC(=O)c1ccc(S(=O)(=O)N2CCCCC2)cc1)Nc1ccccc1Cl	-2	10	nt	nt	nt	7
Cc1ccc(CNC(=O)c2ccc3c(=O)c(O)c(-c4ccc(C)cc4)[nH]c3c2)cc1	8	-22	27*	2	5	11
O=C(CNC(=O)c1ccccc1)NCc1ccc(Cl)cc1	2	1	-2	-1	-2	5
CS(=O)(=O)N1CCN(c2nc(-c3ccc(F)cc3)cs2)CC1	0	-1	-1	1	12	1
CCOc1ccc(Nc2oc(-c3ccccc3Cl)nc2C#N)cc1	nt	nt	5	0	17*	nt
COc1ccc(N(CC(=O)Nc2cc(C)ccc2C)S(=O)(=O)c2ccccc2[N+](=O)[O-])c(OC)c1	1	-6	29*	5	-2	4
SMILES	PAFAH1B2 inh	PAFAH2 inh	pPAFAH inh	PP5 inh	PP1 inh	PAFAH1B3 inh
Cc1ccc(NC(=O)c2nc[nH]c2C(=O)NCCCNC(=O)c2[nH]cnc2C(=O)Nc2ccc(C)cc2)cc1	2	-16	1	nt	nt	-5
CC(C)C(=O)COc1c2occc2cc2ccc(=O)oc12	10	4	-2	nt	nt	9
Cc1ccc(/C(O)=C2/C(=O)C(=O)N(c3ccccn3)C2c2ccc([N+](=O)[O-])cc2)cc1 (stereo not drawn)	6	0	4	-1	16*	1
Cc1ccc(CN2C(=O)C3CCCN3c3ccc(S(=O)(=O)N4CCOCC4)cc32)cc1 (stereo not drawn)	nt	nt	-5	-1	24*	nt
O=C(N/N=C/c1ccc[nH]1)c1cc2ccccc2cc1O	7	10	25*	2	5	22
CC(=O)NCC(=O)OC(C)C(=O)Nc1ccc(C(C)=O)cc1 (stereo not drawn)	7	6	5	1	-3	9
